Holding throughout (assay): NCI-60 one-dose screen, 48 h (100 = growth as untreated, 0 = no growth, -100 = all killed)
The test system of one experiment is HT29 colon. Particulars: 10 µM unless noted.
The test system of another experiment is SNB-19 CNS. As to conditions: 10 µM unless noted.
A further experiment deals with U251 CNS. As to conditions: 10 µM unless noted.
The next experiment relates to PC-3 prostate. Particulars: 10 µM unless noted.
For the next experiment, the system named is SK-MEL-5 melanoma. Particulars: 10 µM unless noted.
Another experiment concerns UACC-62 melanoma. As to conditions: 10 µM unless noted.
The next experiment relates to LOX IMVI melanoma. Particulars: 10 µM unless noted.
A further experiment relates to SK-MEL-28 melanoma. As to conditions: 10 µM unless noted.
A further experiment relates to SK-MEL-2 melanoma. Particulars: 10 µM unless noted.
The subject of another experiment is EKVX NSCLC. Particulars: 10 µM unless noted.
The test system of another experiment is SN12C renal. Particulars: 10 µM unless noted.
The next experiment deals with UO-31 renal. Particulars: 10 µM unless noted.
In a further experiment the test system is TK-10 renal. Particulars: 10 µM unless noted.
For the next experiment, the system named is ACHN renal. Particulars: 10 µM unless noted.
In another experiment the test system is CAKI-1 renal. Particulars: 10 µM unless noted.
The test system of another experiment is A498 renal. As to conditions: 10 µM unless noted.
The next experiment concerns CCRF-CEM leukemia. Particulars: 10 µM unless noted.
The test system of another experiment is MOLT-4 leukemia. Particulars: 10 µM unless noted.
In another experiment the test system is SNB-75 CNS. As to conditions: 10 µM.

For 8 compounds, growth results are on record in PubChem BioAssay (NCI).

Compounds without any hit were thinned out: in the full panel of roughly 83,000, 20% have a hit.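 The test compound was applied at a single concentration to cells in 96-well plates for 48 hours, and percent growth was recorded.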 Unmarked numbers belong to inactive results. Activity calls are given as the source filed them. How the source made its calls: active means growth percent below 10; inactive means the rest.

As to `CCCCCCCCCCCCNC(=O)[C@H]1CSC(c2ccsc2)N1` (stereo partly drawn), the growth is -74% (active) in the experiment with HT29 colon; -80% (active) in the experiment on SNB-19 CNS; -94.2% (active) in the experiment on U251 CNS; -88.9% (active) with PC-3 prostate; 36.5% with SK-MEL-5 melanoma; -93.5% (active) in the experiment on UACC-62 melanoma. In addition, the growth in the experiment with LOX IMVI melanoma was -89.5% (active); in the experiment with SK-MEL-28 melanoma, -88% (active); with SK-MEL-2 melanoma it was -91% (active); with EKVX NSCLC, -84% (active); in the experiment on SN12C renal, -87% (active); with UO-31 renal it was -99.6% (active). The growth in the experiment with TK-10 renal is -91.6% (active); with ACHN renal, -68.7% (active); in the experiment on CAKI-1 renal, -13.7% (active); with A498 renal it was 106%; in the experiment with CCRF-CEM leukemia, -43.2% (active).
Consider `CN(C)c1cccc2c(S(=O)(=O)/N=C(\N)Nc3nc4ccccc4s3)cccc12`, for which the growth was 48.2% in the experiment with HT29 colon; 53.6% in the experiment on SNB-19 CNS; 55.4% in the experiment on U251 CNS; 48.2% in the experiment with PC-3 prostate; 40.5% in the experiment with SK-MEL-5 melanoma; 42.8% with UACC-62 melanoma. For the same compound, the growth in the experiment on LOX IMVI melanoma is 51.7%; in the experiment on SK-MEL-28 melanoma it was 78.9%; in the experiment with SK-MEL-2 melanoma it was 15.3%; with EKVX NSCLC, 71.3%; with SN12C renal, 88.4%; in the experiment with UO-31 renal, 56.8%. Also, the growth in the experiment on TK-10 renal is 91.4%; in the experiment with ACHN renal it was 84.2%; with CAKI-1 renal, 54%; in the experiment with A498 renal, 74.5%; with CCRF-CEM leukemia, 69.1%; in the experiment on MOLT-4 leukemia it was 60.6%.
For `OCc1ncc(-c2ccccc2)s1`, the growth in the experiment with HT29 colon is 102%; in the experiment with SNB-75 CNS, 78.8%; with SNB-19 CNS, 98.5%; in the experiment on PC-3 prostate, 89.4%; in the experiment with SK-MEL-5 melanoma it was 105%; in the experiment with UACC-62 melanoma, 106%. The growth was 132% with SK-MEL-28 melanoma; 113% in the experiment with SK-MEL-2 melanoma; 87.8% in the experiment on EKVX NSCLC; 121% in the experiment with SN12C renal; 97.9% in the experiment on UO-31 renal; 110% in the experiment on TK-10 renal. In addition, the growth is 81.8% with CAKI-1 renal, 116% in the experiment with A498 renal, 90.6% in the experiment with CCRF-CEM leukemia and 110% with MOLT-4 leukemia.
As to `Cc1c(C(=O)/C=C/c2csc3ccccc23)[n+](=O)c2ccccc2n1[O-]`, the growth is 28.3% with HT29 colon; 73.7% in the experiment with SNB-19 CNS; 40.2% in the experiment on U251 CNS; 47.1% with PC-3 prostate; 79.5% with SK-MEL-5 melanoma; 70.5% with UACC-62 melanoma. Besides, the growth in the experiment on LOX IMVI melanoma was 34.1%; with SK-MEL-28 melanoma, 105%; with SK-MEL-2 melanoma, 95.3%; in the experiment on EKVX NSCLC it was 67.8%; in the experiment with SN12C renal, 78.7%; in the experiment with UO-31 renal it was 36.8%. The growth in the experiment on TK-10 renal is 76.5%; with ACHN renal it was 85%; with CAKI-1 renal, 17%; with A498 renal, 118%; in the experiment on CCRF-CEM leukemia, 51.9%; with MOLT-4 leukemia, 81.8%.
As for `COc1ccc(-c2cnnn2-c2nonc2-n2cccc2)cc1OC`, the growth in the experiment with HT29 colon was 12.3%; in the experiment on SNB-75 CNS, 51.3%; in the experiment on SNB-19 CNS it was 84.2%; in the experiment with U251 CNS, 56.8%; in the experiment on PC-3 prostate it was 61.2%; in the experiment on SK-MEL-5 melanoma it was 55.6%. In addition, the growth in the experiment on UACC-62 melanoma is 54.1%; in the experiment on LOX IMVI melanoma, 44.2%; in the experiment on SK-MEL-28 melanoma, 67.8%; with SK-MEL-2 melanoma it was 38%; in the experiment with SN12C renal it was 68.5%; with UO-31 renal, 72.2%. The growth was 69.6% in the experiment on TK-10 renal; 42.9% in the experiment on CAKI-1 renal; 56.3% in the experiment with A498 renal; 54.7% with CCRF-CEM leukemia; 18.1% in the experiment on MOLT-4 leukemia.
On to `O=S1(=O)CCC(N(/N=C/c2ccco2)c2ccccc2)C1` (stereo not drawn), for which the growth in the experiment on HT29 colon was 96.3%; with SNB-75 CNS it was 132%; in the experiment with SNB-19 CNS, 104%; in the experiment on U251 CNS, 99%; in the experiment with PC-3 prostate, 93.1%; in the experiment with SK-MEL-5 melanoma, 103%. Further, the growth with UACC-62 melanoma was 100%; in the experiment with LOX IMVI melanoma, 94.1%; with SK-MEL-28 melanoma it was 115%; with SN12C renal, 109%; with UO-31 renal, 86%; in the experiment on TK-10 renal, 101%. The growth in the experiment with ACHN renal was 106%; in the experiment on CAKI-1 renal, 107%; with A498 renal, 113%; in the experiment on CCRF-CEM leukemia, 94%; in the experiment with MOLT-4 leukemia, 97.1%.
For `C=C1C(=O)O[C@H]2[C@H]1CC/C(COC(=O)NCc1ccccc1OC)=C\CC[C@@]1(C)O[C@@H]21`, the growth is -3.76% (active) in the experiment with HT29 colon; 77.4% in the experiment on SNB-75 CNS; 57.6% in the experiment with SNB-19 CNS; 74.8% with U251 CNS; 52.4% with PC-3 prostate; 92.8% with SK-MEL-5 melanoma. For the same compound, the growth is 23.4% in the experiment with UACC-62 melanoma; 5.34% (active) with LOX IMVI melanoma; 47.5% in the experiment with SK-MEL-28 melanoma; 60.6% in the experiment with SK-MEL-2 melanoma; 23.4% in the experiment on SN12C renal; 22% with UO-31 renal. For the same compound, the growth in the experiment on TK-10 renal was 20.6%; in the experiment on ACHN renal, 6.65% (active); with CAKI-1 renal, 13.7%; in the experiment with A498 renal it was 67.1%; with CCRF-CEM leukemia, 6.8% (active).
For the compound `O=[N+]([O-])c1ccc(-c2cn(-c3ccccc3)c(-c3ccccc3)n2)cc1`, the growth with HT29 colon is 98.6%; in the experiment with SNB-75 CNS, 70.7%; with SNB-19 CNS, 36.3%; in the experiment with U251 CNS, 58.6%; in the experiment on PC-3 prostate it was 48.1%; with UACC-62 melanoma, 83.1%. The growth in the experiment with LOX IMVI melanoma is 94.3%; in the experiment on SK-MEL-28 melanoma it was 96.7%; in the experiment with SK-MEL-2 melanoma it was 74.8%; with EKVX NSCLC it was 88.7%; in the experiment with SN12C renal it was 77.6%; with UO-31 renal it was 55%. Besides, the growth in the experiment with TK-10 renal was 108%; with ACHN renal, 95.1%; in the experiment with CAKI-1 renal, 87.7%; in the experiment on A498 renal, 82%; with CCRF-CEM leukemia, 27.3%; with MOLT-4 leukemia, 62.7%.
